Records with an inconclusive call do not appear. Where a call stands in place of a potency, no number is given. Calls of active or inactive are those of the source. The call rests on the fitted dose curve.
Test: qHTS assay to identify small molecule agonists of the NFkB signaling pathway - cell viability counter screen (AID 1159515); further: nearly all actives have a fitted effect of over 55% in size
Details: NFkB-bla ME-180 viability, CellTiter-Glo luminescence, 5 h; series mostly up to 61 µM
Text: National Center for Advancing Translational Sciences [NCATS]
NIH Chemical Genomics Center [NCGC]
U.S. Environmental Protection Agency [EPA]
National Institutes of Environmental Health Sciences [NIEHS]
National Toxicology Program [NTP]
U.S. Food and Drug Administration [FDA]
Transcription factors and their stimulated target gene expression play pivotal roles across many cellular processes including responses to environmental stimuli. Proper regulation of associated pathways is critical to maintain cell health and function. Constitutive activation of transcription factor pathways has been implicated in tumors as it may block cellular functions such as apoptosis and lead to invasion and metastasis. One important transcription factor that stimulates gene expression in response to cytokines, UV radiation, and other stimuli is nuclear factor-kappa B (NFkB). To measure activation of the NFkB pathway, the CellSensor NFkB-bla ME-180 cell line (Life Technologies, Carlsbad, CA) that stably expresses beta-lactamase reporter gene under the regulation of a NF-kB response element was used. This assay allows measurement of the NFkB pathway activity induced by compounds in a ME-180 cell line. This system quantitates NF-kB activity using a FRET-based assay system where beta-lactamase expression disrupts FRET, allowing for fluorescent measurement of activity. This cell line has been used to screen the Tox21 10K compound library and to identify compounds that induce the NFkB pathway activity. The cytotoxicity of the Tox21 compound library against the NFkB-bla ME-180 cell line was tested in parallel by measuring cell viability using the CellTiter-Glo assay in the same wells.
Tox21 Assay Protocol Summary:
NFkB-bla ME-180 cells were dispensed at 2,000 cells/6 uL of assay medium per well into black wall/clear-bottom 1536-well plates using a Multidrop Combi (ThermoFisher Scientific, Waltham, MA) dispenser. After the assay plates were incubated at 37 C and 5% CO2 for an overnight, 23 nL of compounds dissolved in DMSO, positive controls or DMSO only was transferred to the assay plate by a Pintool station (Kalypsys, San Diego, CA). The assay plates were incubated at 37 C and 5% CO2 for 5 hr. One uL of LiveBLAzer B/G FRET substrate (Life Technologies) was added using a Flying Reagent Dispenser (Aurora Discovery, San Diego, CA) and the plates were incubated at room temperature for 1.5 hr. Fluorescence intensity (405 nm excitation, 460 nm and 530 nm emissions) was measured using an Envision plate reader (PerkinElmer, Shelton, CT). For cytotoxicity, 3 ul/well of CellTiter-Glo reagent was added into the assay plates using an FRD. After 30 min incubation at room temperature, the luminescence intensity was measured using a ViewLux plate reader (PerkinElmer).
In the case of `COC(N)=O`, the Potency was “inactive”. For `COC(=O)C(C)N(C(=O)Cc1ccccc1)c1c(C)cccc1C` (stereo not given), the Potency was “inactive”. For `Clc1cc(Cl)c(Cl)c(Cl)c1`, the Potency was “inactive”. In the case of `CCCN(CC1CC1)c1c([N+](=O)[O-])cc(C(F)(F)F)cc1[N+](=O)[O-]`, the Potency was “inactive”. For `O=C(O)C1(c2ccc3c(c2)OC[C@H](Cc2ccc(-c4ccccc4)cc2)[C@H]3O)CCCC1`, the Potency was “inactive”. With `CCOc1ccc(C(C)(C)COCc2cccc(Oc3ccccc3)c2)cc1` the Potency was “inactive”. In the case of `O=C1C(Cl)C(CCl)CN1c1cccc(C(F)(F)F)c1` (stereo not given), the Potency was “inactive”. For `CC(=O)[C@H]1CC[C@H]2[C@@H]3CC[C@H]4C[C@](C)(O)CC[C@]4(C)[C@H]3CC[C@]12C`, the Potency was “inactive”. With `CCOC(=O)COc1cc(-c2nn(C)c(OC(F)F)c2Cl)c(F)cc1Cl` the Potency was “inactive”. With `ClCc1cccc(Cl)c1` the Potency was “inactive”. For `O=S1(=O)OC(c2cc(Br)c(O)c(Br)c2)(c2cc(Br)c(O)c(Br)c2)c2ccccc21`, the Potency was 40 µM (active). In the case of `CO/C=C(/C(=O)OC)c1ccccc1COc1cccc(C(F)(F)F)n1`, the Potency was “inactive”. For `C[N+](C)(C)CCCl`, the Potency was “inactive”. For `C=COC(C)=O`, the Potency was “inactive”. In the case of `S=C=NCc1ccccc1`, the Potency was “inactive”. With `NC(=O)CI` the Potency was “inactive”. In the case of `CCOP(=O)(OCC)O/C(=C/Cl)c1ccc(Cl)cc1Cl`, the Potency was “inactive”. In the case of `COc1cc(Cl)c(OC)cc1Cl`, the Potency was “inactive”. For `O=NN1CCCCCC1`, the Potency was “inactive”. For `CCOP(=S)(Oc1ccc([N+](=O)[O-])cc1)c1ccccc1` (stereo not given), the Potency was “inactive”. In the case of `CCOP(=S)(OCC)Oc1cc(Cl)c(Br)cc1Cl`, the Potency was “inactive”. In the case of `N#Cc1ccc(Cl)cc1`, the Potency was “inactive”. With `C=CC(=O)OC` the Potency was “inactive”. For `CCO[C@H]1O[C@@H]2OC3(C)CC[C@H]4[C@H](C)CC[C@@H]([C@H]1C)[C@@]24OO3`, the Potency was “inactive”. With `CC(=O)c1cc2c(cc1C)C(C)(C)C(C)CC2(C)C` (stereo not given) the Potency was “inactive”. For `NS(=O)(=O)C(F)(F)C(F)(F)C(F)(F)C(F)(F)C(F)(F)C(F)(F)C(F)(F)C(F)(F)F`, the Potency was “inactive”. For `O=Cc1ccc2c(c1)OCO2`, the Potency was “inactive”. In the case of `O=C(CBr)OCc1ccccc1`, the Potency was “inactive”. With `CCCCCC[N+](=O)[O-]` the Potency was “inactive”. With `Cc1ccc(N)cc1C` the Potency was “inactive”. For `COC(=O)c1cncn1C(C)c1ccccc1` (stereo not given), the Potency was “inactive”. With `Clc1ccc(C2(Cn3cncn3)CC(Br)CO2)c(Cl)c1` (stereo not given) the Potency was “inactive”. With `BrCCCCBr` the Potency was “inactive”. In the case of `CC1Sc2c(C(=O)O)c(=O)c3cc(F)c(N4CCNCC4)cc3n21` (stereo not given), the Potency was “inactive”. For `O=C(NC(=O)c1c(F)cccc1F)Nc1ccc(OC(F)(F)C(F)OC(F)(F)F)c(Cl)c1` (stereo not given), the Potency was “inactive”. In the case of `ClCc1ccccc1`, the Potency was “inactive”. For `COC(=O)C(Br)CBr` (stereo not given), the Potency was “inactive”. With `Brc1ccccc1` the Potency was “inactive”. For `CCCCNP(N)(N)=S`, the Potency was “inactive”. For `O=C(C(Cl)(Cl)Cl)C(Cl)(Cl)Cl`, the Potency was “inactive”.

From PubChem BioAssay (Tox21)
Potency means the concentration at half of the fitted maximal effect.
